A549 tox: kills or reduces viability of A549 cells in Nrf2 counter-screen. A549 ARE-Fluc cells, CellTiter-Fluor viability, 18-24 h. Potency, µM (series often up to 46 µM), usual class: inhibitors. 390,000 tested, 0.16% active. AID 504648
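A549 ARE-Fluc cells in 5% FBS OPTI-MEM, 5000 cells/well, rested 2 h then exposed to compounds in concentration-response for 18-24 h at 37 °C. Viability by CellTiter-Fluor fluorescence (Ex 405/Em 525) after 30 min; luciferase luminescence (BugLite, 15 min, RT) read afterwards.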
Nrf2 ARE act: activates Nrf2 signaling | Potency, µM (titrated, usually from 46.1 µM), usual class: activators | AREc32 ARE-luciferase reporter (MCF7-derived line), luminescence, 24 h | AID 624171 | 410,000 tested, 0.31% active; further: nearly all actives have a fitted effect of over 65% in size
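Quantitative high-throughput format: AREc32 reporter cells, 1000 per well, received compound by pin transfer and were incubated 24 hr at 37 deg C, 5% CO2, before Steady-Glo luminescence detection.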
TrxR1 inh: inhibitors of rat thioredoxin reductase 1; recombinant rTrxR1, NADPH fluorescence consumption, selenite substrate; Potency, µM (top dose mostly 114 µM), actives largely listed as inhibitors; 390,000 tested, 1% active; AID 588453; further: nearly all actives have a fitted effect of over 65% in size
Target sequence (O89049 whole entry, looked up): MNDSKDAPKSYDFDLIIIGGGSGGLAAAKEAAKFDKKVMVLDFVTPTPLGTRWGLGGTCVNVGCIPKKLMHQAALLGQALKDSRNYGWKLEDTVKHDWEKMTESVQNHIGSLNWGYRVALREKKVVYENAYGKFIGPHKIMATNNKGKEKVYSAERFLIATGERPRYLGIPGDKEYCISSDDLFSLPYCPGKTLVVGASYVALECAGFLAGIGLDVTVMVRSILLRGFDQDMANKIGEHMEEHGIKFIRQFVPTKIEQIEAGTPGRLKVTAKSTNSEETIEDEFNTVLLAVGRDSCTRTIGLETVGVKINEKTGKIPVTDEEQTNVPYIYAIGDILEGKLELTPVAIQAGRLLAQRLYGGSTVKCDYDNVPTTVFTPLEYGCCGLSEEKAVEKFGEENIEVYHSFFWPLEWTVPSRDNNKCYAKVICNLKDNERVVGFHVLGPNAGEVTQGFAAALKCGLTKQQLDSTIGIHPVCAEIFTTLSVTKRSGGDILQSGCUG
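Rat TrxR1 (90 nM in the dispensed reagent) was pre-reduced with 400 uM NADPH for 5 min at room temperature, then incubated with compound for 15 min. After 400 uM selenite was added, NADPH fluorescence (Ex 340/Em 450 nm) was followed for 8 min.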
TrxR1 substrate: is turned over as a substrate by rat TrxR1; O89049; purified TrxR1 substrate turnover, NADPH consumption readout; Potency, µM (doses to about 114 µM); 390,000 tested, 0.01% active; further: nearly all actives have a fitted effect of over 50% in size
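Rat TrxR1, dispensed at 90 nM, was prereduced with 400 uM NADPH (final) for 5 min at ~22 deg C, then incubated with compound 15 min before 400 uM selenite. A first-read NADPH fluorescence drop versus no-compound background flagged substrates.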
GALK inh: blocks human galactokinase activity. Potency, µM (top dose mostly 57.5 µM), actives largely listed as inhibitors. Purified GALK, Kinase-Glo residual ATP luminescence. 270,000 tested, 0.007% active
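Human GALK (5 nM) with 35 uM ATP and 100 uM galactose in 20 mM HEPES pH 8.0, 5 mM MgCl2, 60 mM NaCl, 1 mM DTT, 0.01% BSA. After 1 h at room temperature, leftover ATP was read by Kinase-Glo Plus luminescence.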
Nrf2 block: inhibitors of Nrf2 signaling; A549 ARE-Fluc reporter, luciferase luminescence, 18-24 h; 360,000 tested, 2.1% active; Potency, µM (top dose mostly 46 µM), most hits filed as inhibitors; AID 504444; further: nearly all actives have a fitted effect of over 60% in size
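Nrf2 function is reported as luminescence of an ARE-controlled luciferase in A549 cells. Compounds were tested at several concentrations, and a CellTiter-Fluor read on the same wells flagged cytotoxicity.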
Hits are given with their value; – = inactive; ? = inconclusive; · = no result given; [ ] = remark or other dose. Most compounds without a hit are left out; they make up all but 3% or so of the library. The call rests on the fitted dose curve; in most records, active means well fitted curve in the direction sought with a large enough effect; inconclusive means small, poorly fitted or top-dose-only effect, or another doubt; inactive means no such curve, though single readings can be large; an effect the other way counts as inactive or inconclusive.

SMILES	A549 tox	Nrf2 ARE act	TrxR1 inh	TrxR1 substrate	GALK inh	Nrf2 block
CCOc1ccc(NC(=O)c2nc(S(=O)(=O)Cc3ccccc3)ncc2Cl)cc1	·	·	2.24µM	–	·	·
Cc1ccc(C(=O)CN2C(=O)c3ccccc3S2(=O)=O)cc1	–	–	–	–	–	21µM
Oc1ccc(C[C@H]2CN([C@@H](Cc3ccccc3)CN3CCCC3CN3C(=S)NC[C@@H]3Cc3ccccc3)C(=S)N2CC2CCCCC2)cc1 (some centres not stated)	·	–	·	·	·	·
CCN(CC)c1ccc(/C=C/c2cccc[n+]2C)c(OC)c1	7.31µM	–	?	–	–	5.8µM
Clc1ccccc1-c1ncc(-c2ccccc2)o1	–	10µM	–	–	–	?
O=C(CCN1CCc2ccccc2C1)c1ccc2c(c1)OCCO2	·	–	0.562µM	–	–	–
Cn1c(SCC(=O)N/N=C/C=C/c2ccccc2[N+](=O)[O-])nc2ccccc21	–	?	–	–	·	?
CC(Cc1cccs1)NC(=S)Nc1ccc(Cl)cc1 (configuration not stated)	–	–	–	–	–	18µM
CC1=NOC(=O)/C1=C\c1ccc(-c2cc(Cl)ccc2Cl)o1	–	–	16µM	–	–	–
O=c1oc(-c2ccco2)nc2c1cnn2-c1ccccc1	–	–	?	–	–	·
COc1cc(CSc2nnnn2-c2ccc(C)cc2)cc(OC)c1OC	–	–	–	–	–	6.51µM
CN(C)/N=C/C=C1\CCC/C(=C\c2ccc(F)c(F)c2)C1=O	–	17.8µM	–	–	–	?
Cc1ccc(-n2cc(CNCCCn3ccnc3C)c(-c3ccc(F)cc3)n2)cc1	26µM	–	–	–	–	–
CC(C)c1ccc(NC(=O)c2cc3c([nH]c2=O)CC(C)(C)CC3=O)cc1	·	·	–	–	·	·
CCOc1ccccc1NC(=O)Cn1c(=O)n(Cc2ccccc2)c(=O)c2c1c1cc(C)ccc1n2C	–	–	–	–	·	–
Cc1nn(-c2nc3ccccc3[nH]2)c(=O)c2ccccc12	–	–[9.22 µM]	?	–	?	1.3µM
CCOC(=O)c1c(C)[nH]c(C(=O)OC(C)C(=O)Nc2ccccc2OC)c1C (configuration not stated)	–	–	–	–	–	15µM
Cc1ccc(CN(Cc2cc3cc(C)ccc3[nH]c2=O)Cc2nnnn2Cc2ccccc2)cc1	–	·	–	–	·	–
CC(=O)Nc1nnc(SCc2cc(=O)c(OC(=O)c3ccccc3)co2)s1	–	–	–	–	–	–
CSc1nc(C)c(Cl)c(C)c1C#N	–	–	–	–	–	–
COc1ccc(/C=C/C(=O)Nc2ccc(C)c(S(=O)(=O)N3CCOCC3)c2)cc1	–	–	–	–	·	23.1µM
Cc1cc(S(=O)(=O)NC2CCCCC2)ccc1-n1cnnn1	–	–	–	–	–	11.6µM
CN(CC(=O)Nc1ccc(Cl)c(C(F)(F)F)c1)C(=O)c1ccc(S(=O)(=O)N2CCOCC2)cc1	–	–	–	–	·	?
CC(=O)N1c2ccc(S(=O)(=O)N3CCCC(C(=O)Nc4ccc(F)cc4)C3)cc2CC1C (configuration not stated)	–	–	–	–	·	18.4µM
COc1ccc(OCC2c3cc(OC)c(OC)cc3CCN2C(=O)c2c(F)cccc2F)cc1 (configuration not stated)	–	–	–	–	·	·
SMILES	A549 tox	Nrf2 ARE act	TrxR1 inh	TrxR1 substrate	GALK inh	Nrf2 block
COc1ccc(-c2nc3ccc(NC(C)=O)cc3c(=O)n2Cc2cccc(Cl)c2)cc1COc1ccc(NC(C)=O)cc1	–	·	14.1µM	–	·	?
COc1ccc(-c2nc3cc(NC(=O)CSc4ccc(C)cc4)ccc3o2)cc1	–	–	–	–	·	–
COC(=O)c1sc2cccc(F)c2c1S(=O)(=O)NC(C)c1ccccc1 (configuration not stated)	–	?	–	–	·	–
Cc1nc(N2CCN(C(=O)COc3ccccc3)CC2)c2c(C)c(C)sc2n1	–	–	–	–	–	21µM
Cc1ccccc1N(CC(=O)N/N=C/c1ccc(F)cc1)C(=O)c1ccccc1	–	–	–	–	–	–
CCC1CCCCN1CCCNC(=O)c1ccc2c(c1)N(Cc1cccc(Cl)c1)C(=O)c1ccccc1S2(=O)=O (configuration not stated)	–	–	–	–	·	·
COc1ccc(/C=C/C(=O)c2ccc([N+](=O)[O-])o2)cc1	–	?	?	–	·	–
CSc1nc2sc3c(c2c(=O)n1-c1ccccc1)CCC(C(C)(C)C)C3 (configuration not stated)	–	–	–	–	·	–
Cc1nn(-c2ccccc2)c(N)c1C(c1ccccc1)c1c(C)nn(-c2ccccc2)c1N	–	–	–	–	–	–
